Among all 360,000 compounds or so, about 2,000 (0.56%) were called active. The list comes from a sample in which actives are over-represented; it also holds similar structures and randomly drawn compounds. Values without a mark were called inactive.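 The calls were made as follows: active = activation above the average of all compounds screened plus 3 SD, cutoff fixed separately per campaign (cut at about 7.5% in these data); inactive = the rest.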

This assay in a line: GAA850 frataxin promoter reporter upregulation – cell-based, luciferase luminescence, HEK293 lucGAA850, primary screen (AID 540364).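 Also: 0% = DMSO wells and 100% = 10 µM SAHA wells.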 The conditions noted are these: HEK293 lucGAA850 FXN promoter luciferase reporter, 24 h; at 6 µM; hits give high values; percent of 10 µM SAHA response.
In the case of `COC(=O)CN(C(=S)Nc1ccc(Cl)cc1)C1CC(=O)N(c2ccc(OC)cc2)C1=O` (centres undefined), the activation is 1.91%.

Consider `O=C(Nc1ccc2c(c1)OCCO2)c1ccoc1`, for which the activation was 0.23%.

In the case of `COc1ccc(C(CNC(=O)c2cc3c(s2)CCCC3)N2CCOCC2)cc1` (centres undefined), the activation is 1.32%.

As to `Nn1cnnc1N/N=C/c1cc([N+](=O)[O-])c(Cl)cc1Cl`, the activation is -1.71%.

On to `COc1cccc(-c2ccc(C#N)c(SCC(=O)NCCc3ccc(Cl)cc3)n2)c1`, for which the activation was 1.81%.

On to `Cc1ccc(SC(CC(=O)c2ccc(C(C)(C)C)cc2)C(=O)O)cc1` (centres undefined), for which the activation was 9.01% (active).

Regarding `COc1ccc(N2C(=O)CNC2=S)cc1`, the activation was -3.02%.

In the case of `CCOC(=O)C1(C)CCCN(C(=O)c2cccc(Cl)c2)C1` (centres undefined), the activation is -0.57%.

On to `COc1ccc(N(CCC#N)S(=O)(=O)c2ccc(Cl)cc2)cc1`, for which the activation is 9.52% (active).

Take `CN(C)CCNC(=O)c1cccc(-c2cnc3c(NC=O)cc(-c4cccc(C(F)(F)F)c4)cn23)c1`: the activation is -0.71%.

Consider `c1ccc(-c2cc(-c3ccccc3)[nH]n2)cc1`, for which the activation was 10.4% (active).

As for `C#CC(C)(C)NC(=O)CSc1nc2c(c(=O)n(C)c(=O)n2C)n1CCCC`, the activation was 0.86%.

Take `Oc1ccc(C2Nc3cccc4cccc(c34)N2)cc1`: the activation was 1.97%.

In the case of `CCc1ccc(N(C(=O)c2csnn2)C(C(=O)NC2CCCCC2)c2cccnc2)cc1` (centres undefined), the activation was -1.27%.

Regarding `Cc1ccccc1Nc1c([N+](=O)[O-])ccc2nonc12`, the activation was 8.33% (active).

As to `Cc1ccc2nsnc2c1NC(=O)c1ccccc1[N+](=O)[O-]`, the activation was 3.24%.

With `Fc1c(F)c(C(F)(F)F)c(F)c(F)c1N1CCN(c2ccc3nnc(C(F)(F)F)n3n2)CC1`, the activation was -0.98%.

Regarding `Cn1c(=O)n(C)c(=O)n(CC(=O)N2CCCCC2)c1=O`, the activation was -1.79%.

Consider `COc1ccc(S(=O)(=O)NCCCCOc2ccc(Cl)cc2)cc1`, for which the activation is 1.56%.

`O=[N+]([O-])c1ccccc1OCCCCN1CCCCC1`: the activation was 1.12%.

Take `CN(C)CCNC(=O)c1ccc(Cl)c2cc3ccccc3nc12`: the activation was 22.7% (active).

With `COC(=O)CNC(=O)c1ccccc1[N+](=O)[O-]`, the activation was 1.03%.

In the case of `COc1ccccc1CCNC(=O)c1cnccn1`, the activation is 2.62%.

Consider `CC(C)CCC(C)NC(=O)c1ccc2nccnc2c1` (centres undefined), for which the activation is 9.19% (active).

Consider `CC1(C(=O)NCc2ccc3c(c2)OCO3)CCN1C(=O)Cc1cccc2ccccc12` (centres undefined), for which the activation is 0.09%.

Turning to `CCN1C(=O)[C@H]2[C@@H](c3ccc(C)cc3)N3C(=O)N(c4cccc(Br)c4)C(=O)[C@@]3(CC)[C@H]2C1=O`, the activation is 5.85%.

In the case of `CNC(=O)c1ccc(CN(C)C(=O)c2cc(C3CC3)nc3c2cnn3C(C)C)cc1`, the activation is 1.69%.

Take `CC(C)(C)NC(=O)NCc1ccco1`: the activation is 0.33%.

Turning to `COc1ccccc1N1CCN(C(=O)c2cc(-c3ccc(Br)cc3)on2)CC1`, the activation is 17.8% (active).

Take `COC(=O)CCc1sc(Nc2ccc(Br)cc2)nc1-c1ccc(OC)cc1`: the activation was 2.66%.

Take `COc1ccccc1-c1c(C#N)c(N)nc2c1CCC2`: the activation is 1.52%.

For the compound `Cc1ccc(C(=O)NNc2ncnc3ccccc23)cc1`, the activation was 7.73% (active).

Regarding `Cc1nc(SCc2ccc(F)cc2)c([N+](=O)[O-])[nH]1`, the activation was 0.83%.

Turning to `COc1ccc(CNC(=O)[C@@H]2CC=C[C@@H]3CCN(C4CC4)C(=O)[C@@H]32)cc1`, the activation is -0.64%.

On to `COc1cccc(-n2cc3c(c2-c2ccccc2)c(=O)n(C)c(=O)n3C)c1`, for which the activation was 1.09%.

`COc1ccc(CN2C(=O)CN=C2Nc2ccc(C)cc2C)cc1`: the activation was 2.67%.

In the case of `O=C(N/N=C/C=C/c1ccco1)c1cccs1`, the activation is 11.9% (active).

On to `NC(=O)NCCCC(=O)O`, for which the activation is 1.1%.

As to `Cc1ccc(S(=O)(=O)N(C)C)cc1NC(=O)C(C)OC(=O)c1ccc2ccccc2n1` (centres undefined), the activation is 0.74%.

With `Cc1ccc2cc(/C=N/NC(=O)[C@@H]3CCCN3)c(Cl)nc2c1`, the activation was 0.79%.

`C[C@@]12C(=O)N(c3cccc(Br)c3)C(=O)N1[C@H](c1ccc(Cl)cc1)[C@@H]1C(=O)N(C3CCCCC3)C(=O)[C@@H]12`: the activation is 7.88% (active).

Consider `CC12CCC(=O)C=C1CCC1C2C(O)CC2(C)C1CCC2(O)C(O)CO` (centres undefined), for which the activation is 0.74%.

For the compound `Cc1cccc(-n2c(Cc3cc(=O)[nH]c(=O)[nH]3)nnc2SCC(=O)Nc2cccc(C(F)(F)F)c2)c1`, the activation was 0.62%.

As for `COc1ccccc1-c1nc(C(F)(F)F)c(OC)o1`, the activation is 0.69%.

For `O=C(N/N=C/c1ccco1)c1csc2c1CCCC2`, the activation was 1.3%.

With `CC(=O)N1CCN(c2ccc(NCc3ccc(C(C)C)cc3)cc2)CC1`, the activation was -1.92%.

Regarding `CCn1c(=O)c(=O)n(CC)c2cc(S(=O)(=O)N3CCc4ccccc43)ccc21`, the activation was 0.26%.

As to `O=C(/C=C/Nc1ccccc1)c1cnc(-c2ccccc2)s1`, the activation is -1.96%.

As to `COc1ccc(Cl)cc1NC(=O)CN(C)C(=O)CNC(=O)C12CC3CC(CC(C3)C1)C2`, the activation was 1.23%.

Regarding `COc1ccc(C2NC(=O)C(=O)/C2=C(\O)c2ccc(Cl)cc2)cc1OC` (centres undefined), the activation was -0.36%.

For the compound `O=C1COc2c1ccc(O)c2O`, the activation was 1.71%.

Consider `CCN(C[C@H]1N[C@@](CC)(C(=O)OC)[C@H]2C(=O)N(Cc3ccccc3)C(=O)[C@@H]12)S(=O)(=O)c1ccc(C(F)(F)F)cc1`, for which the activation is 15.9% (active).

Take `CC1C/C(=N/NC(=O)c2cccs2)CC(C)(C)C1` (centres undefined): the activation was 2.63%.

For the compound `Cc1ccc(C)c(NC(=O)c2ccc3nccnc3c2)c1`, the activation is -0.14%.

As for `Cc1ccc(N=C2SCCCN2C(=O)c2cccc(N3C(=O)CCC3=O)c2)cc1Cl`, the activation is -0.64%.

On to `O=C(NCc1ccco1)c1cc2sccc2n1Cc1ccc(F)cc1`, for which the activation is 0.82%.

In the case of `CC[C@]1(C(=O)OC)[C@H]2C(=O)N(C)C(=O)[C@H]2[C@H]2CN(C)C(=NCc3ccccc3)N21`, the activation is -0.41%.

Regarding `Cc1cc(OCc2cc(C(=O)NCc3cc(C(C)C)no3)no2)cc(C)c1Cl`, the activation was 8.34% (active).

For the compound `CC1(Oc2ccccc2-c2ccno2)CCN(Cc2ccc(-c3ccccc3)o2)C1` (centres undefined), the activation is 1.3%.

Values taken from PubChem BioAssay AID540364 (The Scripps Research Institute Molecular Screening Center, 2011).
